Assay results published in the supplement of paper PMC8726507.

test system: Plasmodium falciparum NF54-HGL (transmission to Anopheles stephensi); experiment: percentage of barcode signal found in uninfected mosquitoes (transmission-blocking activity); higher = stronger blocking of transmission to mosquito, active = 80 or more; settings: 10 µM; gametocyte preincubation time 24 h; readout time post-feed 8 days
Description: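 The mixture was fed to Anopheles stephensi in 96-well plates as blood meals tagged with DNA-barcoded Asaia bacteria. Eight days later, mosquitoes were classed infected or uninfected by luminescence (mean + 5 SD of unfed controls). Barcodes were quantified by Luminex MagPlex-TAG in the pooled uninfected and infected Asaia cultures, background-corrected, and the score is % of barcode signal in uninfected mosquitoes = 100*Iu/(Iu+Ii).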

| Structure (SMILES) | percentage of barcode signal found in uninfected mosquitoes |
| --- | --- |
| O=C(c1[nH]nc2c1CCCC2)N1CCN(Cc2ccc3c(c2)OCO3)CC1 | 9.05% (inactive) |
| CNC(=O)c1nn(C)c2c1C(C)(C)Cc1cnc(Nc3ccc(N4CCN(C)CC4)cc3)nc1-2 | 64% (inactive) |
| CCCS(=O)(=O)N1CCC(CO)(Cc2ccccc2C(F)(F)F)CC1 | 39.3% (inactive) |
| CC(C)N=c1cc2n(-c3ccc(Cl)cc3)c3ccccc3nc-2cc1Nc1ccc(Cl)cc1 | 99.3% (active) |
| O=C(NC1CC1)c1ccc(CSCc2ccccc2Cl)o1 | 36.9% (inactive) |
| O=C(C(Cc1c[nH]c2ccccc12)NS(=O)(=O)c1ccc(Cl)cc1)N1CCCCC1 (configuration not stated) | 62.5% (inactive) |
| O=C(Nc1ccnc(-c2cccnc2)n1)c1cc(C(F)(F)F)cc(C(F)(F)F)c1 | 46.9% (inactive) |
| COc1ccc(C2CC(c3cccs3)=NN2C(=O)c2ccco2)cc1OC (configuration not stated) | 57.1% (inactive) |
| CCc1c(C)nc(-n2nc(C)cc2NC(=O)c2ccccc2SC)[nH]c1=O | 53.6% (inactive) |
| O=C(NC1CC1)c1ccc(N2CCOc3ccc(Cl)cc32)s1 | 49.7% (inactive) |
| O=C(Nc1nnc(-c2ccc(Cl)s2)o1)c1ccc(Cl)s1 | 0.515% (inactive) |
| Cc1cc(NC(=O)c2ccc(S(=O)(=O)N(Cc3ccccc3)C(C)C)cc2)no1 | 35.4% (inactive) |
| O=C(NC1CCCCC1)N1CCN(Cc2ccc3c(c2)OCO3)CC1 | -0.671% (inactive) |
| CCCCc1ccc(NC(=O)Nc2ccc(O[C@H]3CCCC[C@@H]3N(C)c3ccccc3)c(F)c2)cc1 | 28.1% (inactive) |
| CCN(CC)CCCCCCNc1cc(OC)cc2c(C)ccnc12 | 55.8% (inactive) |
| CCc1nc2ccccc2n1CC(O)COc1cc(C)ccc1Cl (configuration not stated) | 41.3% (inactive) |
| O=C(c1ccco1)N(CCCn1ccnc1)c1nc2c(Cl)cccc2s1 | 17.2% (inactive) |
| CC(C)(C)OC(=O)N1CCC(Cn2nc(-c3cnc4ccccc4c3)c3c(N)ncnc32)CC1 | 24.4% (inactive) |
| N=C(N)Nc1ccc(-c2ccc(-c3ccc(N=C(N)N)c(Cl)c3)o2)cc1Cl | 101% (active) |
| COc1cncc(-c2cncc(N3CCN(c4ccncc4)CC3)n2)c1 | 63.9% (inactive) |
| Nc1nc(N)c2c3c(sc2n1)CN(Cc1ccccc1)CC3 | 11.7% (inactive) |
| N=C(N)c1ccc(OCCCCCOc2ccc(C(=N)N)cc2)cc1 | 77.2% (inactive) |

same assay, conditions: 20 µM; gametocyte preincubation time 24 h; readout time post-feed 8 days

| Structure (SMILES) | percentage of barcode signal found in uninfected mosquitoes |
| --- | --- |
| Cc1ccc2nc(C)c(-c3ccn(Cc4ccccc4)n3)n2c1 | 71.6% (inactive) |
| CCCCc1ccc(C(=O)Nc2nccc3ccccc23)nc1 | 48.5% (inactive) |
| NS(=O)(=O)c1cccc(-c2ccc3ncc(N4CCOCC4)nc3c2)c1 | 64.7% (inactive) |
| c1ccc(Oc2ccc(-c3cncc(-c4ccc5[nH]ccc5c4)n3)cc2)cc1 | 29% (inactive) |
| COc1ccc(C(=N)N)cc1-c1cn(-c2ccc(C(=N)N)cc2)nn1 | 2.56% (inactive) |
| CCOC(=O)c1c(NC(=O)c2c(F)c(F)c(F)c(F)c2F)sc(C(N)=O)c1C | 60.8% (inactive) |
| CNc1cc(C)nc(C2CN(C(=O)c3n[nH]c4ccccc34)CCO2)c1 (configuration not stated) | 35.5% (inactive) |
| CN1CCN(S(=O)(=O)c2ccc(-c3ccc4c(Nc5ncc(Cl)cn5)ccnc4c3)cc2)CC1 | 50.8% (inactive) |
| COc1cc(OC)cc(C(=O)NCC2Cc3cc(Cl)cc(-c4ccncc4)c3O2)c1 (configuration not stated) | 1.01% (inactive) |
| Cc1cc(Cl)c(S(=O)(=O)N2CCCC2)cc1OCC(=O)NC1CCCCC1 | 1.74% (inactive) |
| CC(C)(C)c1cnc(NC(=O)c2ccccc2O)s1 | 21.3% (inactive) |
| Clc1cccc(CO[C@H]2CCc3ccccc3[C@@H]2n2ccnn2)c1 | -1.12% (inactive) |
| CC(=O)NCC1CN(c2ccc(-c3ccc(CNCc4cn[nH]n4)cc3)c(F)c2)C(=O)O1 (configuration not stated) | 9.84% (inactive) |
| O=C(Nc1ccccc1-c1nc2c(C(=O)O)cccc2o1)c1ccccc1 | 27.2% (inactive) |
| O=C(NCCc1ccn(-c2ccccc2)n1)C1CCCCC1 | 3.62% (inactive) |
